# Assay results from PubChem BioAssay (Tox21).
# Values joined by “and” are separate entries in the source; they are usually repeats but may differ in a detail not shown here. Equal entries are not always repeated. Records with an inconclusive call do not appear. Where a call stands in place of a potency, no number is given. Some compounds were tested as several samples or in several runs, with calls that do not always agree. Active and inactive are the calls of the source. Unless noted, the call rests on the fitted dose curve; in most records, active means well fitted curve in the direction sought with a large enough effect in the repeat runs; inconclusive means weak or mixed curves; inactive means no such curve, though single readings can be large; an effect the other way counts as inactive or inconclusive.
# Columns and labels:
# [1] = qHTS assay to identify small molecule antagonists of the glucocorticoid receptor (GR) signaling pathway - cell viability counter screen (AID 720693); further: nearly all actives have a fitted effect of over 55% in size
# [2] = qHTS assay for identifying genotoxic compounds that show differential cytotoxicity against isogenic chicken DT40 cell lines with known DNA damage response pathways - wild type cell line (AID 743012); further: nearly all actives have a fitted effect of over 60% in size; further: potency means the concentration at half of the fitted maximal effect
# Procedure, shortened: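 Endpoint: CellTiter-Glo luminescence, 30 min RT. Cells: wild type DT40, 300/well. Exposure: compounds in DMSO, 40 h, 37 C/5% CO2, after ~0.5 h pre-incubation.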
# [3] = qHTS assay for identifying genotoxic compounds that show differential cytotoxicity against isogenic chicken DT40 cell lines with known DNA damage response pathways - Rev3 mutant cell line (AID 743014); further: nearly all actives have a fitted effect of over 55% in size; further: potency means the concentration at half of the fitted maximal effect
# [4] = qHTS assay for identifying genotoxic compounds that show differential cytotoxicity against isogenic chicken DT40 cell lines with known DNA damage response pathways - Rad54/Ku70 mutant cell line (AID 743015); further: nearly all actives have a fitted effect of over 60% in size; further: potency means the concentration at half of the fitted maximal effect
# [5] = qHTS assay to identify small molecule antagonists of the androgen receptor (AR) signaling pathway - cell viability counter screen (AID 743033; further: nearly all actives have a fitted effect of over 45% in size)
# [6] = qHTS assay to identify small molecule antagonists of the androgen receptor (AR) signaling pathway using the MDA cell line - cell viability counter screen (AID 743041; further: nearly all actives have a fitted effect of over 45% in size)
# Procedure, shortened: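 Cytotoxicity counter screen: MDA-kb2 AR-luc cells, compound + R1881, 16 h, 37C, 0% CO2; CellTiter-Fluor added at 15.5 h, fluorescence read after 30 min.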
# [7] = qHTS assay to identify small molecule antagonists of the thyroid receptor (TR) signaling pathway (AID 743065); further: series mostly up to about 70 µM; nearly all actives have a fitted effect of over 55% in size
# Procedure, shortened: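 GH3.TRE-Luc rat pituitary cells (two TREs driving luciferase) were dosed with compound, then stimulated with 1 nM T3 (final) for 23.5 h at 37 C. ONE-Glo luminescence was the read-out, with CellTiter-Fluor fluorescence as the cytotoxicity counter-screen.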
# [8] = test system: thyroid hormone receptor (rat, GH3 cells); assay: qHTS assay to identify small molecule agonists of the thyroid receptor (TR) signaling pathway (AID 743066; calls by dose curve; further: potency means the concentration at half of the fitted maximal effect)
# [9] = qHTS assay to identify small molecule antagonists of the estrogen receptor alpha (ER-alpha) signaling pathway - cell viability counter screen (AID 743074; calls by dose curve;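 further: HEK293 cells carrying ER-alpha-UAS-bla reporter stimulated with 17beta-estradiol; nearly all actives have a fitted effect of over 45% in size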)
# [10] = qHTS assay to identify small molecule antagonists of the estrogen receptor alpha (ER-alpha) signaling pathway using the BG1 cell line - cell viability counter screen (AID 743081);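 further: compound given together with 17beta-estradiol as the ER stimulus; series mostly up to about 70 µM; nearly all actives have a fitted effect of over 45% in size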
# [11] = biological target: Aromatase (Homo sapiens) (UniProt P11511); assay: qHTS assay to identify aromatase inhibitors (AID 743083); further: nearly all actives have a fitted effect of over 55% in size; further: potency means the concentration at half of the fitted maximal effect
# Sequence of Aromatase (Homo sapiens) (P11511 whole entry, looked up): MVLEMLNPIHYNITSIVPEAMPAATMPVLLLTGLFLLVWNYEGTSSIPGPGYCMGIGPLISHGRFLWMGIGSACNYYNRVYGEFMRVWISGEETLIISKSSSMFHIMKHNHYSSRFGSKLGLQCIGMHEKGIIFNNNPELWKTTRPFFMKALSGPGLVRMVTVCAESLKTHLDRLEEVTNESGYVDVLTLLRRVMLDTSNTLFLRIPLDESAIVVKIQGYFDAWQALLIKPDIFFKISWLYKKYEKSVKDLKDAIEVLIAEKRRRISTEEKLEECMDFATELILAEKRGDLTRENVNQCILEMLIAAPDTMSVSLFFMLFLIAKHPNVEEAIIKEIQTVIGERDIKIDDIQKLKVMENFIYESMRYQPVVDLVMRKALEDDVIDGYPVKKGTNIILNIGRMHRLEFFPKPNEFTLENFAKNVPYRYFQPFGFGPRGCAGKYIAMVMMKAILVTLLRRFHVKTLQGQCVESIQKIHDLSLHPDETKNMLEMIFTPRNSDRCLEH
# [12] = biological target: Estrogen receptor (Homo sapiens) (UniProt P03372); assay: qHTS assay to identify small molecule antagonists of the estrogen receptor alpha (ER-alpha) signaling pathway (AID 743069; active means well fitted curve in the direction sought with a large enough effect in the signal ratio in the repeat runs, not every such curve was filed as active; the % refers to the signal ratio)
# Sequence of Estrogen receptor (Homo sapiens) (P03372 whole entry, looked up): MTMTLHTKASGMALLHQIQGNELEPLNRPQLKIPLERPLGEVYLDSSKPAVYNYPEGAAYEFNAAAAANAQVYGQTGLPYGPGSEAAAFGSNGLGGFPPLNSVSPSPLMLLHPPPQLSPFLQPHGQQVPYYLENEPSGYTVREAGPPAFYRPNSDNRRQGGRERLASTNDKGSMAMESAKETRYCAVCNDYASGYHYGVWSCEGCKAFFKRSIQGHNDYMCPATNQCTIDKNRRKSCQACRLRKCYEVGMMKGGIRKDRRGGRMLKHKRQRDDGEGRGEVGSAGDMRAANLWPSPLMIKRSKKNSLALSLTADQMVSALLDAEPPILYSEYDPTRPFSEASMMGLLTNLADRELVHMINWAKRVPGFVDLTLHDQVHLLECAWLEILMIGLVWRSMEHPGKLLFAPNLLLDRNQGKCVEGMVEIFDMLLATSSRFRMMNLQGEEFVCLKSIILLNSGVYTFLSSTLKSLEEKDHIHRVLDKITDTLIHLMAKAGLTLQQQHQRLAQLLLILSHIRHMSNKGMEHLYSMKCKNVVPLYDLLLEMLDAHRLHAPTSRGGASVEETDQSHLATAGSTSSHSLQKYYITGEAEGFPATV
# Procedure, shortened: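 Beta-lactamase FRET fluorescence is read after 2 hr at room temperature with LiveBLAzer B/G substrate. Before that, ER-alpha-bla HEK293 cells sit 4 hr after plating, then receive compound plus 17beta-estradiol and incubate 18 hr at 37C.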
# [13] = biological target: Estrogen receptor (Homo sapiens) (UniProt P03372); assay: qHTS assay to identify small molecule agonists of the estrogen receptor alpha (ER-alpha) signaling pathway (AID 743075; calls by dose curve;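 further: HEK293 GripTite cells with ER-alpha and UAS-driven beta-lactamase reporter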)
# [14] = biological target: Estrogen receptor (Homo sapiens) (UniProt P03372); assay: qHTS assay to identify small molecule agonists of the estrogen receptor alpha (ER-alpha) signaling pathway using the BG1 cell line (AID 743079); further: nearly all actives have a fitted effect of over 20% in size; further: potency means the concentration at half of the fitted maximal effect
# [15] = qHTS assay to identify small molecule antagonists of the estrogen receptor alpha (ER-alpha) signaling pathway using the BG1 cell line (AID 743080; calls by dose curve;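 further: BG1 cells stimulated with 17beta-estradiol alongside compound; series mostly up to about 70 µM; nearly all actives have a fitted effect of over 25% in size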)
# Procedure, shortened: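 After 5 days in phenol-red-free 10% charcoal-stripped FBS medium, BG1-Luc-4E2 cells were seeded, left 24 h at 37 C, co-treated with compounds and 17beta-estradiol for 21.5 h, then assayed for viability and luciferase.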
# [16] = qHTS assay to identify small molecule antagonists of the thyroid receptor (TR) signaling pathway - cell viability counter screen (AID 743064); further: nearly all actives have a fitted effect of over 50% in size
# Procedure, shortened: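 In-well cytotoxicity read by CellTiter-Fluor (30 min, 37 C) following 23.5 h exposure of GH3 cells bearing a TRE-luciferase sensor. Compounds were added alongside 1 nM (final) T3 to drive TR transactivation.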
# [17] = biological target: Androgen receptor (Homo sapiens) (UniProt P10275); assay: qHTS assay to identify small molecule antagonists of the androgen receptor (AR) signaling pathway (AID 743035; active means well fitted inhibition curve with a large enough effect in the signal ratio in the repeat runs, not every such curve was filed as active; the % refers to the signal ratio)
# Sequence of Androgen receptor (Homo sapiens) (P10275 whole entry, looked up): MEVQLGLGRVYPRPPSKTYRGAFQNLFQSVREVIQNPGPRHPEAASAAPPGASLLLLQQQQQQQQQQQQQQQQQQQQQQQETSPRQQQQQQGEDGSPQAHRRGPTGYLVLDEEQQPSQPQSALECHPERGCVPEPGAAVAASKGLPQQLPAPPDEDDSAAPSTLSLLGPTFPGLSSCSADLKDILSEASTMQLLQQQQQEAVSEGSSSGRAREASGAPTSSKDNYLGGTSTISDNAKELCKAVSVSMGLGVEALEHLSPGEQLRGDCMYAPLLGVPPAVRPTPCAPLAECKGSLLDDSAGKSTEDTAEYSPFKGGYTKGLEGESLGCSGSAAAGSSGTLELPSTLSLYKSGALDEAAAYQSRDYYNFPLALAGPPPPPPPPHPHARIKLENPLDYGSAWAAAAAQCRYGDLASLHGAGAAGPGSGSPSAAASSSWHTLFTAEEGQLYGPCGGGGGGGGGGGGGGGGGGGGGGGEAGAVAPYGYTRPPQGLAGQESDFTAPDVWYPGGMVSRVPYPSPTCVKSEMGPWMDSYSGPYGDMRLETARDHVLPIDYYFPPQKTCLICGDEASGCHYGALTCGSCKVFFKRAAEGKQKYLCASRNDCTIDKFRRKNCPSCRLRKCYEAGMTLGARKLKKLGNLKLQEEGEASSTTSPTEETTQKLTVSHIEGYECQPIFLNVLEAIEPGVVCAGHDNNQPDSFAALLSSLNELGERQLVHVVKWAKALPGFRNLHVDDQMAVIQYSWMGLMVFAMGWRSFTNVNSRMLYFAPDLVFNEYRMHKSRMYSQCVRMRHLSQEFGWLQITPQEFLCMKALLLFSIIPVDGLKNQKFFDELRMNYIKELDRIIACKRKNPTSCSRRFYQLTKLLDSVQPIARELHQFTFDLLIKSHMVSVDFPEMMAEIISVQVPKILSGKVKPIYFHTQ
# Procedure, shortened: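 R1881 agonist challenge of a HEK293 UAS-beta-lactamase AR reporter line in the presence of compound (16 h, 37C); signal taken as FRET fluorescence after 2 h with LiveBLAzer B/G substrate at room temperature.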
# [18] = biological target: Androgen receptor (Homo sapiens) (UniProt P10275); assay: qHTS assay to identify small molecule agonists of the androgen receptor (AR) signaling pathway (AID 743036; active means well fitted activation curve with a large enough effect in the signal ratio in the repeat runs, with a control signal flat, not every such curve was filed as active; the % refers to the signal ratio)
# Procedure, shortened: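 Activation was read as beta-lactamase FRET signal from LiveBLAzer B/G substrate, added for 2 h at room temperature. Before that, GeneBLAzer AR-UAS-bla GripTite (HEK293) cells had 16 h compound exposure at 37C.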
# [19] = biological target: Androgen receptor (Homo sapiens) (UniProt P10275); assay: qHTS assay to identify small molecule agonists of the androgen receptor (AR) signaling pathway using the MDA cell line (AID 743040; further: nearly all actives have a fitted effect of over 20% in size)
# Procedure, shortened: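 Luciferase read-out, ONE-Glo, 30 min RT. Cells: MDA-kb2 AR-luc, MMTV promoter with AR and GR response elements. Compound exposure 16 h, 37C, 0% CO2, after 5 h pre-incubation. qHTS agonist mode.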
# [20] = biological target: Androgen receptor (Homo sapiens) (UniProt P10275); assay: qHTS assay to identify small molecule antagonists of the androgen receptor (AR) signaling pathway using the MDA cell line (AID 743042; further: nearly all actives have a fitted effect of over 55% in size)
# Procedure, shortened: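 MDA-kb2 breast carcinoma cells carrying MMTV-luciferase (AR/GR responsive) were co-treated with compounds and the agonist R1881 for 16 h at 37C. Inhibition read as ONE-Glo luminescence; CellTiter-Fluor fluorescence measured in parallel for cytotoxicity.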
Compound,Potency [1],Potency [2],Potency [3],Potency [4],outcome [5],outcome [6],Potency [7],Potency [8],outcome [9],outcome [10],Potency [11],Potency [12],outcome [13],Potency [14],outcome [15],Potency [16],Potency [17],outcome [18],outcome [19],Potency [20]
CSc1nnc(C(C)(C)C)c(=O)n1N,inactive,inactive,inactive,inactive,inactive,inactive,inactive,inactive,inactive,inactive,,,,,,,,,,
O=[N+]([O-])c1ccc(Cl)cc1,inactive,inactive,inactive,inactive,inactive,inactive,inactive,inactive,inactive,inactive,inactive,,,,,,,,,
C[C@H]1C(=O)O[C@@H]2CCN3CC=C(COC(=O)[C@](C)(O)[C@]1(C)O)[C@H]23,inactive,inactive,inactive and 15.4 µM (active),inactive and 38.6 µM (active),inactive,inactive,inactive,inactive,inactive,inactive,inactive,inactive,inactive,inactive,inactive,,,,,
Nc1ncc([N+](=O)[O-])s1,inactive,inactive,,inactive,inactive,inactive,inactive,inactive,inactive,inactive,inactive,inactive,inactive,inactive and 61.1 µM (active),inactive,inactive,,,,
C=C(C)C(=O)OCC(CC)CCCC (centres undefined),inactive,inactive,inactive,inactive,inactive,inactive,inactive,inactive,inactive,inactive,inactive,inactive,inactive,inactive,inactive,,,,,
CC[N+](=O)[O-],inactive,inactive,inactive,inactive,inactive,inactive,inactive,inactive,inactive,inactive,inactive,,,,,,,,,
COc1nc(NC(C)C)nc(NC(C)C)n1,inactive,inactive,,inactive,inactive,inactive,inactive,inactive,inactive,inactive,inactive,inactive,inactive,inactive,inactive,inactive,,,,
CN(C)C(=O)Cl,inactive,inactive,inactive,inactive,inactive,inactive,inactive,inactive,inactive,inactive,inactive,inactive,inactive,inactive,inactive,,,,,
Nc1ccc([As](=O)(O)O)cc1,inactive,inactive,,inactive and 13.3 µM (active),inactive,inactive,inactive,inactive,inactive,inactive,inactive,inactive,inactive,inactive,inactive,inactive,,,,
CNC(=O)O/N=C/C(C)(C)S(C)=O (centres undefined),inactive,inactive,inactive,inactive,inactive,inactive,inactive,inactive,inactive,inactive,inactive,inactive,inactive,inactive,inactive,,,,,
O=C/C=C/c1ccccc1,inactive,inactive,,inactive,inactive,inactive,inactive,inactive,inactive,inactive,inactive,inactive,inactive,inactive and 61.1 µM (active),inactive,inactive,,,,
OCc1ccco1,inactive,inactive,inactive,inactive,inactive,inactive,inactive,inactive,inactive,inactive,inactive,inactive,inactive,inactive,inactive,,,,,
CCCOC(=O)c1ccccc1C(=O)OCCC,inactive,inactive,,inactive,inactive,inactive,inactive,inactive,inactive,inactive,inactive,inactive,inactive,inactive,inactive,inactive,,,,
Oc1ccc(Cl)cc1,inactive,inactive,inactive,inactive,inactive,inactive,inactive,inactive,inactive,inactive,inactive,,,,,,,,,
Nc1nc(N)nc(NC2CC2)n1,inactive,inactive,inactive,inactive and 61.1 µM (active),inactive,inactive,inactive,inactive,inactive,inactive,inactive,,,,,,,,,
COc1cc(-c2ccc(N)c(OC)c2)ccc1N,inactive,68.6 µM (active) and 16.4 µM (active),14.7 µM (active),,inactive,inactive,,inactive,inactive,inactive,inactive,,,,,,,,,
NNc1ccccc1,inactive,inactive,inactive and 60.4 µM (active),inactive and 48 µM (active),inactive,inactive,,inactive,inactive,inactive,inactive,,,,,,,,,
N#Cc1cccc(C#N)c1,inactive,inactive,inactive,inactive,inactive,inactive,inactive,inactive,inactive,inactive,inactive,,,,,,,,,
Cc1cccc(N)c1,inactive,inactive,,inactive,inactive,inactive,inactive,inactive,inactive,inactive,,inactive,inactive,inactive,inactive,inactive,,,,
Cc1cc(O)ccc1Cl,inactive,inactive,,inactive,inactive,inactive,inactive,inactive and 27.3 µM (active),inactive,inactive,inactive,inactive,inactive,inactive and 62.2 µM (active),inactive,inactive,,,,

Compound,Potency [1],Potency [2],Potency [3],Potency [4],outcome [5],outcome [6],Potency [7],Potency [8],outcome [9],outcome [10],Potency [11],Potency [12],outcome [13],Potency [14],outcome [15],Potency [16],Potency [17],outcome [18],outcome [19],Potency [20]
Clc1cnc(Oc2ccc(Oc3ncc(Cl)cc3Cl)cc2)c(Cl)c1,inactive,inactive,inactive,inactive and 30.6 µM (active),inactive,inactive,inactive,inactive,inactive,inactive,inactive,,,,,,,,,
O=C(O)Cc1ccccc1,inactive,inactive,,inactive,inactive,inactive,inactive,inactive,inactive,inactive,inactive,inactive,inactive,inactive,inactive,inactive,,,,
CNC(=O)O/N=C/C(C)(C)S(C)(=O)=O,inactive,inactive,,inactive,inactive,inactive,inactive,inactive,inactive,inactive,inactive,inactive,inactive,inactive,inactive,inactive,inactive,inactive,inactive,inactive
CC(C)c1cccc(C(C)C)c1O,inactive,inactive,,inactive,inactive,inactive,inactive,inactive,inactive,inactive,inactive,inactive,inactive,inactive,inactive,inactive,inactive,inactive,inactive,inactive
CC(C)(C)C(=O)CCl,inactive,inactive,,inactive,inactive,inactive,,,inactive,inactive,inactive,inactive,inactive,inactive,inactive,,inactive,inactive,inactive,inactive
O=C(O)COc1ccccc1,inactive,inactive,,inactive,inactive,inactive,inactive,inactive,inactive,inactive,inactive,inactive,inactive,inactive,inactive,inactive,,,,
Cl/C=C/Cl,inactive,inactive,,inactive,inactive,inactive,inactive,inactive,inactive,inactive,inactive,inactive,inactive,inactive,inactive,,,,,
Cc1ccc(N=C=O)cc1N=C=O,inactive,inactive,,62.7 µM (active) and inactive,inactive,inactive,inactive,inactive,inactive,inactive,inactive,,,,,,,,,
O=S(=O)(O)OOS(=O)(=O)O,inactive,inactive,,inactive,inactive,inactive,inactive,inactive,inactive,inactive,inactive,,,,,inactive,,,,
CN(C)C(=O)Nc1cccc(C(F)(F)F)c1,inactive,inactive,,inactive,inactive,inactive,inactive,inactive,inactive,inactive,inactive,,,,,inactive,,,,
CCCCCCCCCCCCCCCCCC(=O)O,inactive,inactive,,inactive,inactive,inactive,,,inactive,inactive,,,,,,inactive,,,,
Cc1cccc(C)c1N,inactive,inactive,,inactive,inactive,inactive,inactive,inactive,inactive,inactive,inactive,inactive,inactive,inactive,inactive,,,,,
O=[N+]([O-])c1ccc(Cl)c(Cl)c1,inactive,inactive,,inactive,inactive,inactive,inactive,inactive,inactive,inactive,inactive,inactive,inactive,inactive,inactive,,,,,
ClC(Cl)c1ccccc1,inactive,inactive,,inactive,inactive,inactive,inactive,inactive,inactive,inactive,inactive,inactive,inactive,inactive,inactive,,,,,
Nc1cc(Cl)cc(Cl)c1,inactive,inactive,,inactive,inactive,inactive,inactive,inactive,inactive,inactive,inactive,,,,,,,,,
CCOP(=S)(OCC)Oc1cc(C)nc(C(C)C)n1,,inactive,,inactive and 30.6 µM (active),inactive,inactive,,inactive,inactive,inactive,inactive and 17.2 µM (active),,,,,,,,,
CN(C)C(=O)C(c1ccccc1)c1ccccc1,inactive,inactive,,inactive,inactive,inactive,inactive,inactive,inactive,inactive,inactive,,,,,inactive,,,,
Cc1ccccc1N,inactive,inactive,,inactive,inactive,inactive,inactive,inactive,inactive,inactive,inactive,,,,,inactive,,,,
CCSC(=O)N1CCCCCC1,inactive,inactive,,inactive,inactive,inactive,inactive,inactive,inactive,inactive,inactive,inactive,inactive,inactive,inactive,,,,,
CC(=O)C1CCOC1=O (centres undefined),inactive,inactive,,inactive,inactive,inactive,inactive,inactive,inactive,inactive,inactive,,,,,inactive,,,,
